The record followed here is PubChem BioAssay (NCATS).

Several values for one entry are separate records, joined by “and”; a condition that tells them apart may be missing. Equal values may be shown once. Results filed as inconclusive are left out. Unmarked numbers belong to inactive results. Activity calls are given as the source filed them. The call rests on the fitted dose curve; in most records, active means well fitted curve in the direction sought with a large enough effect; inconclusive means small, poorly fitted or top-dose-only effect, or another doubt; inactive means no such curve, though single readings can be large; an effect the other way counts as inactive or inconclusive.

Assay [1] in a line: Quantitative highthroughput screen to assess conditional lethalithy of NOMO1 cells grown in RPMI1640 with untreated serum (RPMI+s) (AID 1963876). Further: nearly all actives have a fitted effect of over 35% in size.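 On viability: 100% = DMSO wells and 0% = empty wells without cells.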 The method in brief:
(§1)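 Each medium arm—HPLM with 10% dialyzed FBS, or RPMI1640 with 5 mM glucose and 10% untreated or dialyzed FBS—was screened against an 11-point, 3-fold compound titration for 48 h at 37 °C, with CellTiter-Glo luminescence as endpoint.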

Assay [2] can be described thus: Quantitative highthroughput screen to assess conditional lethalithy of NOMO1 cells grown in RPMI1640 with dialyzed fetal bovine serum (RPMI+ds) (AID 1963877). Further: nearly all actives have a fitted effect of over 30% in size.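 On viability: series mostly up to about 46 µM; 100% = DMSO control wells and 0% = empty wells.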 The method in brief: as §1
Assay [3] can be described thus: Quantitative highthroughput screen to assess conditional lethalithy of NOMO1 cells grown in Human Plasma-Like Medium with dialyzed fetal bovine serum (HPLM+ds) (AID 1963878). Further: nearly all actives have a fitted effect of over 35% in size.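 On viability: 100% = DMSO wells and 0% = empty wells on each plate.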 The method in brief:
as §1

The nature of assay [4]: Quantitative highthroughput screen to assess conditional lethalithy of SEM cells grown in Human Plasma-Like Medium with dialyzed fetal bovine serum (HPLM+ds) (AID 1963882). Further: nearly all actives have a fitted effect of over 35% in size. On viability: series mostly up to about 46 µM. A digest of the protocol:
as §1

A short description of assay [5]: Quantitative highthroughput screen to assess conditional lethalithy of SEM cells grown in RPMI1640 with unreated serum (RPMI+s) (AID 1963883). Further: nearly all actives have a fitted effect of over 35% in size.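 On viability: 100% = DMSO wells and 0% = empty wells without cells.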 The method in brief:
as §1

A short description of assay [6]: Quantitative highthroughput screen to assess conditional lethalithy of SEM cells grown in RPMI1640 with dialyzed fetal bovine serum (RPMI+ds) (AID 1963884). Further: nearly all actives have a fitted effect of over 35% in size.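 On viability: series mostly up to about 46 µM; 100% = DMSO control wells and 0% = empty wells without cells.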 The method in brief: as §1
A short description of assay [7]: Quantitative highthroughput screen to assess conditional lethalithy of P12 Ichikawa cells grown in RPMI1640 with dialyzed fetal bovine serum (RPMI+ds) (AID 1963880). Further: nearly all actives have a fitted effect of over 35% in size.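 On viability: 100% = DMSO wells and 0% = empty wells on each plate.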 Particulars: Potency: P12-Ichikawa viability. A digest of the protocol:
as §1

A short description of assay [8]: Quantitative highthroughput screen to assess conditional lethalithy of P12 Ichikawa cells grown in RPMI1640 with untreated serum (RPMI+s) (AID 1963881). Further: nearly all actives have a fitted effect of over 35% in size.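 On viability: series mostly up to about 46 µM; 100% = DMSO wells and 0% = empty wells without cells.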 Particulars: Potency: viability. The method in brief:
as §1

Assay [9] is described as follows: Cellular viability qHTS for adrenocortical cancer (ACC) cell line SW-13 (AID 1963989). Further: nearly all actives have a fitted effect of over 65% in size.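 On activity (max response): cells grown in serum-free medium with ITS supplement; on the % scale 0 is the no-effect control and ±100 the full control effect.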 Particulars: SW-13 ACC cells viability, CellTiter-Glo, 48 h; activity (max response): active compounds read low. The method in brief: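 IC50 and maximal-response values come from four-parameter logistic fits of titration data. SW-13 cells in serum-free medium received compounds (up to 46 uM final) for 48 h before CellTiter-Glo luminescence.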
On the technique in general: qHTS replaces the single test concentration by a dilution series.

Assay [10] is described as follows: Cellular viability qHTS for adrenocortical cancer (ACC) cell line NCI-H295R (AID 1963990). Further: nearly all actives have a fitted effect of over 60% in size. The method in brief:
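Adrenocortical carcinoma cells, suspended at 300 000 cells/mL in serum-free DMEM plus ITS, rested overnight before pin transfer of compound. After two days' incubation, ATP-dependent luminescence was recorded and curve-fitted.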

A short description of assay [11]: Quantitative highthroughput screen to assess conditional lethalithy of P12 Ichikawa cells grown in Human Plasma-Like Medium with dialyzed fetal bovine serum (HPLM+ds) (AID 1963879). Further: nearly all actives have a fitted effect of over 35% in size. Particulars: Potency: viability. A digest of the protocol: as §1
Potency means the concentration at half of the fitted maximal effect.

With `C=CCNC1=C2C[C@@H](C)C[C@H](OC)[C@@H](O)[C@@H](C)C=C(C)[C@H](OC(N)=O)[C@@H](OC)C=CC=C(C)C(=O)NC(=CC1=O)C2=O`, the Potency in [1] is 5.26 µM (active); in [2], 5.9 µM (active); in assay [3], 5.9 µM (active); in assay [4] it was 0.526 µM (active); in [5], 332 nM (active); in assay [6] it was 0.332 µM (active).

On to `CC(C)c1ccc(Cn2ccc3c4c(N)nc(NC5CC5)nc4ccc32)cc1`, for which the Potency was 10.5 µM (active) in assay [1]; 5.9 µM (active) in assay [2]; 1.05 µM (active) in assay [3]; 2.64 µM (active) in assay [7]; 4.69 µM (active) in assay [8]; 1.66 µM (active) in assay [4]. For the same compound, the Potency in assay [5] is 3720 nM (active); in assay [6], 3.72 µM (active); in [9], 398 nM (active); in assay [10], 1.12 µM (active).

On to `O=C1c2c(O)cc(O)cc2O[C@H](c2cc(O)c(O)c(O)c2)[C@H]1O`, for which the Potency result in assay [1], in [2], in assay [3] and in assay [8] was “inactive” each time. Further, the Potency in assay [4] was 3.72 µM (active); in [6] it was 5.26 µM (active).

On to `c1ccc2[nH]c(-c3cscn3)nc2c1`, for which the Potency result in assay [1], in [2] and in assay [10] was “inactive” in each case. Moreover, the Potency was 8.33 µM (active) in assay [3] and 9.35 µM (active) in assay [11]. For the same compound, the activity (max response) in [9] was -9.06% and -18.4%.

For `CO[C@H]1C(=O)[C@]2(C)[C@@H](OC)C[C@H]3OC[C@@]3(OC(C)=O)[C@H]2[C@H](OC(=O)c2ccccc2)[C@]2(O)C[C@H](OC(=O)[C@H](O)[C@@H](NC(=O)OC(C)(C)C)c3ccccc3)C(C)=C1C2(C)C`, the Potency was 0.0132 µM (active) in [1]; 0.0132 µM (active) in assay [2]; 0.0021 µM (active) in assay [3]; 0.0148 µM (active) in assay [8]; 4.2 nM (active) in [5]; 0.0079 µM (active) in assay [10].

On to `O=C(O)[C@H](CC(=O)N1C[C@@H]2CCCC[C@H]2C1)Cc1ccccc1`, for which the Potency entry in assay [1], in assay [2], in assay [3], in [7], in [8] and in [4] was “inactive” in each case. Besides, the Potency result in assay [5] and in assay [6] was “inactive” throughout.

For the compound `O=C1NC(=O)C(=Cc2ccc3c(c2)OC(F)(F)O3)S1`, the Potency entry in [1], in assay [2], in assay [3], in assay [7], in assay [8] and in assay [4] was “inactive” each time. Besides, the Potency result in assay [6] was “inactive”.

For the compound `Cc1nc(NC(=O)N2CCC[C@@H]2C(N)=O)sc1-c1ccnc(C(C)(C)C(F)(F)F)c1`, the Potency in assay [1] was 2.96 µM (active); in assay [2], 2.64 µM (active); in assay [3] it was 2.64 µM (active); in [7], 5.9 µM (active); in [8], 3.32 µM (active); in assay [4] it was 1.48 µM (active). The Potency in assay [6] was 2.96 µM (active).

Regarding `CC(C)(C)OC(=O)N[C@H]1CCCCCC=C[C@@H]2C[C@@]2(C(=O)NS(=O)(=O)C2CC2)NC(=O)[C@@H]2C[C@@H](OC(=O)N3Cc4cccc(F)c4C3)CN2C1=O`, the Potency entry in [1], in assay [2], in assay [3], in assay [7], in [8] and in assay [4] was “inactive” each time. Besides, the Potency result in assay [5], in assay [6] and in [10] was “inactive” each time. Besides, the activity (max response) in assay [9] is 8.79%.

Take `NC(=O)c1nnn(Cc2cc(Cl)c(C(=O)c3ccc(Cl)cc3)c(Cl)c2)c1N`: the Potency entry in assay [1], in assay [2], in [3] and in [4] was “inactive” each time.

On to `Cc1ccc(C2=Nc3ccc(Cl)cc3OC2)cc1`, for which the Potency result in [1], in assay [2], in [3] and in [10] was “inactive” in each case. In assay [8], the Potency was 20.9 µM (active). Further, the activity (max response) in assay [9] is -18.7%.

Consider `N=C1SC(=Cc2ccc(-c3ccc4c(c3)C(=O)NC4=O)o2)C(=O)N1c1ccc(Br)cc1`, for which the Potency result in [1], in assay [2], in assay [3], in assay [7] and in assay [8] was “inactive” throughout. Moreover, the Potency in [5] was 13200 nM (active).

As to `N#CC(=C1Nc2ccccc2S1)c1ccnc(OCc2ccc(CN3CCOCC3)cc2)n1`, the Potency is 8.33 µM (active) in assay [1], 8.33 µM (active) in [2] and 6.62 µM (active) in assay [3]. Also, the Potency entry in assay [4], in [5] and in assay [6] was “inactive” in each case.

As for `C[C@H]1[C@H](O)O[C@@H]2O[C@@]3(C)CC[C@@H]4[C@H](C)CC[C@@H]1[C@@]24OO3`, the Potency in assay [1] is 1.87 µM (active); in assay [2], 2.09 µM (active); in [3], 2.09 µM (active); in [8] it was 2.96 µM (active); in assay [4], 4.18 µM (active); in [5], 4690 nM (active). Also, the Potency in assay [6] is 3.32 µM (active).

Turning to `O=C1NC(=O)C(=Cc2ccc(-c3ccc(F)cc3)o2)S1`, the Potency entry in assay [1], in [2], in assay [3], in assay [7], in assay [8] and in assay [4] was “inactive” each time. For the same compound, the Potency result in assay [5] and in assay [6] was “inactive” in each case.

Regarding `C=C1C(=O)O[C@H]2[C@@H]1CCC(C)=CCC[C@@]1(C)O[C@@H]21`, the Potency in [1] is 4.69 µM (active); in assay [2] it was 5.9 µM (active); in assay [3], 2.35 µM (active); in [7], 2.35 µM (active); in [8], 2.64 µM (active); in [4] it was 1.32 µM (active). The values for the Potency in assay [5] and in [6] were 833 nM (active) and 1.48 µM (active), respectively.

Consider `C[C@]12CCC(=O)C=C1CC[C@@H]1[C@H]2[C@@H](O)C[C@@]2(C)[C@H]1CC[C@]2(O)C(=O)CO`, for which the Potency result in assay [1], in assay [2], in assay [3] and in assay [4] was “inactive” in each case.

Turning to `O=C(C=Cc1cccnc1)NCCCCC1CCN(C(=O)c2ccccc2)CC1`, the Potency in [1] was 0.0059 µM (active); in assay [2], 0.0033 µM (active); in assay [3] it was 0.0026 µM (active); in assay [7] it was 0.0053 µM (active); in assay [8], 0.0047 µM (active); in [5], 2.6 nM (active). The Potency in [6] is 0.0019 µM (active).

As to `CC[C@@H]1C=C(C)C[C@H](C)C[C@H](OC)[C@H]2O[C@@](O)(C(=O)C(=O)N3CCCC[C@@H]3C(=O)O[C@H](C(C)=C[C@@H]3CC[C@H](Cl)[C@H](OC)C3)[C@H](C)[C@@H](O)CC1=O)[C@H](C)C[C@H]2OC`, the Potency result in [1], in [2], in [3], in assay [7], in assay [8] and in assay [5] was “inactive” throughout. Moreover, in assay [6], the Potency is 1.48 µM (active).
